This is an account of results in PubChem BioAssay (NCATS).

Records with an inconclusive call do not appear. Calls of active or inactive are those of the source. Calls come from the whole dose curve. Peptide text beside a SMILES is read from it.
% is set by controls: 0 for no effect and ±100 for the full control effect.

In this assay the target is Nucleoprotein (Lymphocytic choriomeningitis virus (strain Armstrong)) (UniProt P09992). Put plainly: qHTS for Inhibitors of the Functional Ribonucleoprotein Complex (vRNP) of Lymphocytic Choriomeningitis Arenaviruses (LCMV): LCMV Primary Screen - GLuc reporter signal (AID 1347086). Note: nearly all actives have a fitted effect of over 70% in size. The settings on record: LCMV minigenome vRNP cell assay, Gaussia luciferase reporter; series mostly up to 57.5 µM; activity change, negative = inhibition: at the top concentration. Background: Quantitative high-throughput screening tests each substance at several concentrations.
Nucleoprotein (Lymphocytic choriomeningitis virus (strain Armstrong)), sequence (P09992 whole entry, looked up): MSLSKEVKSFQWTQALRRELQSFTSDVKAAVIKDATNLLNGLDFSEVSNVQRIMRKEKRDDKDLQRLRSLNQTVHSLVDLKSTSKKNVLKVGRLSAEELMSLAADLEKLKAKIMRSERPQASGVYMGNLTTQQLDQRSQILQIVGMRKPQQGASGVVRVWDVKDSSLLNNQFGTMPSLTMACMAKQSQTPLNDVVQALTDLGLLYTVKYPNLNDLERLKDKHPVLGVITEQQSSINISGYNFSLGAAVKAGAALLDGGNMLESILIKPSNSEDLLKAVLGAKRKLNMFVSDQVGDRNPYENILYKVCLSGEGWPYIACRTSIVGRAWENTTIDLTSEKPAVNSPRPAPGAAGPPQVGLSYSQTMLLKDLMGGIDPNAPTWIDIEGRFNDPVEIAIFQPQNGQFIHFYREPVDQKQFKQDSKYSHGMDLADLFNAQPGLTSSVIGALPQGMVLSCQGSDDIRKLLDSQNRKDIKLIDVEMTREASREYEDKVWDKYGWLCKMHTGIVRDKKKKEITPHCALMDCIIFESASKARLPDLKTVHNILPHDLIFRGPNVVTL
For `CC1(C)[C@H](C(=O)O)N2C(=O)C[C@H]2S1(=O)=O`, the Potency result is “inactive”.

In the case of `CCCCCOc1ccccc1/C(=C\SC)n1ccnc1`, the “activity change, negative = inhibition” value is -64.2% (inactive). Still for that read-out and setting: under `CN(C)CCOC1=Cc2ccccc2Sc2ccc(Cl)cc21` stands -4.54% (inactive); under `CCCCN=C(N)N=C(N)N`, -7.27% (inactive); under `NCCNC(=O)c1ccc(Cl)cn1`, 5.08% (inactive). Consider `CCOC(=O)OCC/C(SC(=O)OCC)=C(\C)N(C=O)Cc1cnc(C)nc1N`, for which the “activity change, negative = inhibition” value was -21.7% (inactive). `COc1cccc(N(C)C(=S)Oc2ccc3c(c2)CCCC3)n1`: the Potency entry was “inactive”.

With `CCOC(CN1CCN(CC(C)C(=O)c2ccccc2)CC1)c1ccccc1` (stereo not given), the “activity change, negative = inhibition” value is -12.9% [at 24.7 µM] (inactive). Consider `CC(=O)N[C@@H](CO)C(=O)N[C@@H](CC(=O)O)C(=O)N[C@@H](CCCCN)C(=O)N1CCC[C@H]1C(=O)O` (Ac-SDKP-OH), for which the “activity change, negative = inhibition” value was 35.4% (inactive). For the compound `CCCCCC(N)=O`, the “activity change, negative = inhibition” value was 14.8% (inactive).

In the case of `CC(=O)[C@H]1CC[C@H]2[C@@H]3CC=C4C[C@@H](O)CC[C@]4(C)[C@H]3CC[C@]12C`, the Potency entry is “inactive”. With `CCN(CC)CCOc1ccc(/C(=C(\Cl)c2ccccc2)c2ccccc2)cc1`, the “activity change, negative = inhibition” value was -33% (inactive). With `O=c1[nH]c(=O)n([C@H]2C[C@H](O)[C@@H](CO)O2)cc1C(F)(F)F`, the “activity change, negative = inhibition” value is -9.73% (inactive).

As for `CCN1C(=O)c2ccccc2C1Nc1ccc(OCCN2CCCCC2)cc1` (stereo not given), the “activity change, negative = inhibition” value was -5.43% (inactive).

As for `CC(C(=O)O)c1ccc2c(c1)Cc1cccnc1O2` (stereo not given), the “activity change, negative = inhibition” value is 24.1% (inactive).

Take `CN(C)CC/C=C1\c2ccccc2Sc2ccc(Cl)cc21`: the “activity change, negative = inhibition” value is -40.9% (inactive). For the compound `CCOC(=O)[C@H](CCc1ccccc1)N[C@H]1CS[C@H](c2cccs2)CN(CC(=O)O)C1=O`, the Potency result was “inactive”. Same read-out and setting: the same measure for `O=C1O[C@H]([C@@H](O)CO)C(O)=C1O`: “inactive”. Take `CN1[C@@H]2CC[C@H]1CC(NC(=O)n1c(=O)[nH]c3ccccc31)C2` (stereo not given in full): the “activity change, negative = inhibition” value is 17.6% (inactive). For `Cc1cc(NC(=O)C2=C(O)c3ccccc3S(=O)(=O)N2C)no1`, the “activity change, negative = inhibition” value was 1.18% (inactive).
